Only some compounds are listed: those with a hit (about 0.93% of all), similar ones and a draw of the others.
LYP inh 2 = inhibitors of human LYP (PTPN22) phosphatase. Q9Y2R2. recombinant LYP catalytic domain, DiFMUP fluorescence. inhibition, % at 2 µM. 96,000 compounds, 0.21% hits;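 active = inhibition at 2 µM at or above a set limit, the screen mean plus 3 SD, cut at about 24% in these data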
PLK1 kinase inh = PLK1 (human) kinase inhibition; P53350; 97,000 compounds, 0.53% hits; recombinant PLK1 kinase, TR-FRET peptide phosphorylation; inhibition, % at 10 µM; AID 619;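 active = inhibition of 50% or more in the single-concentration screen; inactive = inhibition below 50%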
Target sequence (P53350 whole entry, looked up): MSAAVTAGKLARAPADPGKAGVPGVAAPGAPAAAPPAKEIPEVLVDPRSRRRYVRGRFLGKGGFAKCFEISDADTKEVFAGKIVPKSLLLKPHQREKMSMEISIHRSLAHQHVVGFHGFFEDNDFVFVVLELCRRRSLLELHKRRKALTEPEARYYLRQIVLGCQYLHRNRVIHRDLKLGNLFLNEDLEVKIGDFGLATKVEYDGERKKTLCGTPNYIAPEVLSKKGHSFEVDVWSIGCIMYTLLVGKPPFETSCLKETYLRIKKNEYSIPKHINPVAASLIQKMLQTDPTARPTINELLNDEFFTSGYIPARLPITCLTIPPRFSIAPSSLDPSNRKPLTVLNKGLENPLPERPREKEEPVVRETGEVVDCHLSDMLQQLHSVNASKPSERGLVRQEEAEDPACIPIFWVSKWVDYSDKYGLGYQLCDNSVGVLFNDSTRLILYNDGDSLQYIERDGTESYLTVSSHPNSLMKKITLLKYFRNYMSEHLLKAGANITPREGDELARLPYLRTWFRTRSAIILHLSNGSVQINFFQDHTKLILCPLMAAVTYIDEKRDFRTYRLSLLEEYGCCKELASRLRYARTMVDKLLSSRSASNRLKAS
LYP act = activators of human LYP (PTPN22) phosphatase; Q9Y2R2; recombinant LYP, DiFMUP fluorescence; 0 = plate median, 100 = signal doubled; activation, % at 2 µM; 96,000 compounds, 0.11% hits;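 active = activation at 2 µM above a set limit, the mean plus 5 SD, cut at about 37% in these data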
Plk1 PBD FP = blocks phosphopeptide binding to human Plk1 polo box domain | AID 693 | Plk1 PBD phosphopeptide binding, fluorescence polarization | inhibition, %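 (tested at about 20 µM)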 | 97,000 compounds, 0.13% hits | P53350; in the data active = inhibition above about 34%, passing the limit was not always enough
Redox H2O2 DR = generates H2O2 by redox cycling, flagging false Plk1 PBD hits | AID 876 | 120 tested, under 10 active | shares compounds with Plk1 PBD FP | redox cycling H2O2 generation, DTT, counter-screen | EC50, µM
PTPN22 act conf = confirmation of human LYP phosphatase activators. 100 tested, under 10 active. shares compounds with LYP act. activation, % at 2 µM. Recombinant LYP, DIFMUP fluorescence, activation; zero set by plate's median compound well. AID 1031
Each line names hits and unclear results; the compound was inactive in the other large screens (follow-up assays come after a bar, where shown). Unless noted, no rule for the calls is given here.

COC(=O)c1ccc(C)c(NS(=O)(=O)c2ccc3c(c2)OCCO3)c1	LYP act 42 | PTPN22 act conf inactive
Cn1c(NC(=O)C2c3ccccc3Oc3ccccc32)cc(=O)n(C)c1=O	none
CCc1cc2c(=O)[nH]cnc2s1	none
Cc1ccccc1C(=O)NC(=S)NCC1CCCO1 (centres undefined)	LYP act 39 | PTPN22 act conf inactive
CCC(C(=O)NC1CCCC1)N(Cc1ccc2c(c1)OCO2)C(=O)c1snc(C(N)=O)c1N (centres undefined)	none
CCSc1nc2cc(C(=O)OC)ccc2c(=O)n1CC	none
c1ccc(-n2nnnc2SCc2cccc3nsnc23)cc1	none
O=C(NCc1ccco1)Nc1cccs1	LYP act 37 | PTPN22 act conf inactive
CCNC(=O)NC(=O)C(C)OC(=O)c1cccnc1SC (centres undefined)	Plk1 PBD FP 51 | Redox H2O2 DR inactive
Cc1ccc(CNC(=O)c2cc3c(=O)n(C)c4ccccc4c3n2C)cc1	Plk1 PBD FP 62 | Redox H2O2 DR inactive
O=C(CN(Cc1cccs1)C(=O)CNC(=O)c1ccco1)NC1CCCCC1	none
CCOCc1nnc(NC(=O)CSCc2ccccc2)s1	LYP act 42 | PTPN22 act conf inactive
Cn1nnnc1SCC(=O)N1CCN(c2cccc(Cl)c2)CC1	none
O=C(CCCC(=O)N(CC(=O)NC1CCCC1)Cc1ccc(F)cc1)Nc1ccccn1	LYP act 38 | PTPN22 act conf inactive
Cc1ccc(-c2nc(CCN3C(=O)c4ccccc4C3=O)cs2)cc1	LYP act 48 | PTPN22 act conf inactive
COC(=O)c1ccc2c(=O)sc(N3CCC(C(N)=O)CC3)nc2c1	LYP act 39 | PTPN22 act conf inactive
CCc1noc(C)c1C(=O)N1CCOCC1	Plk1 PBD FP 41 | Redox H2O2 DR inactive
COC(=O)CNC(=O)C12CC3(C)CC(C)(CC(C)(C3)C1)C2	Plk1 PBD FP 33 | Redox H2O2 DR inactive
CCOC(=O)c1cccc(C(=O)OCC)n1	none
CC(C(=O)NC1CCCC1)N(Cc1ccc2c(c1)OCO2)C(=O)c1snc(C(N)=O)c1N (centres undefined)	LYP act 42 | PTPN22 act conf inactive
Cc1cccc(-c2csc(N)c2C(=O)OC(C)C)c1	none
CCn1cnc2sc(C(=O)N3CCN(c4ccc(OC)cc4)CC3)c(C)c2c1=O	Plk1 PBD FP 45 | Redox H2O2 DR inactive
O=C(Nc1ccc2c(c1)C(=O)N(CC1CCCO1)C2=O)c1ccc(Cl)c(Cl)c1 (centres undefined)	LYP act 37 | PTPN22 act conf inactive
Cc1cc(C)cc(N(CC(=O)N2CCN(Cc3ccccc3)CC2)S(=O)(=O)c2c(C)noc2C)c1	none
CCOc1ccc(S(=O)(=O)N(CC(=O)O)c2ccc(C)cc2)cc1	LYP act 38 | PTPN22 act conf inactive
CCOC(=O)C1CCN(Cc2coc3c(Cl)cc(Cl)cc3c2=O)CC1	LYP act 39 | PTPN22 act conf inactive
CS(=O)(=O)c1ccc2nc(N)sc2c1	none
CCCCCCC(=O)c1c(C)[nH]c(C(=O)OCC)c1C	none
O=C1CCCN1CN(C(=O)c1ccccc1)c1ccc(F)cc1	none
COC(=O)c1ccc(C)c(NS(=O)(=O)c2ccc(OC)cc2)c1	none
O=c1c(Cl)c(N/N=C/c2ccc(Br)cc2)cnn1-c1ccccc1	none
O=C(Nc1ccccc1)N(Cc1ccccc1)CC(O)C(F)(F)F (centres undefined)	LYP act 50 | PTPN22 act conf inactive
Cc1cc(N2CCOCC2)nc2ccc(NC(=O)CCC(=O)N3CCCCC3)cc12	LYP act 38 | PTPN22 act conf inactive
Cn1c(C(=O)NCc2cccs2)cc2c(=O)n(C)c3ccccc3c21	none
Cc1ccc2nc(SCCC(=O)O)cc(C)c2c1	none
CCn1ccc(C(=O)Nc2ccc(N(C)C(C)=O)cc2)n1	Plk1 PBD FP 52 | Redox H2O2 DR inactive
COc1ccc2c(c1OC)C(=O)OC2CC(=O)c1ccc(O)c(O)c1 (centres undefined)	none
CC(=O)Nc1sc2c(c1C(N)=O)CCCC2	LYP act 45 | PTPN22 act conf inactive
COc1ccc2c(c1OC)C(=O)OC2CC(=O)O (centres undefined)	Plk1 PBD FP 40 | Redox H2O2 DR inactive
Cn1c(=O)c2c(ncn2Cc2ccccc2)n(C)c1=O	none
CCN1C(=O)NC(c2cc(Br)ccc2OC)C(C(=O)OC)=C1C (centres undefined)	none
CCOC(=O)c1[nH]c(C)c(C(=O)C(C)C)c1C	none
O=C1CC(NC23CC4CC(CC(C4)C2)C3)C(=O)N1c1ccc2c(c1)OCO2 (centres undefined)	none
COc1cccc(-n2c(SC)nnc2-c2c[nH]c3ccccc23)c1	none
Cc1cccc(-n2c(SCC(=O)N3CCCC3)nc3n[nH]c(C)c3c2=N)c1	none
CCn1c(-c2ccc3ncccc3c2)n[nH]c1=S	LYP act 42 | PTPN22 act conf inactive
COc1cccc(C(=O)Nc2ccc(F)c(F)c2F)c1	none
CCC(Sc1nc2n[nH]c(C)c2c(=N)n1-c1cccc(Cl)c1)C(=O)NCCOC (centres undefined)	Plk1 PBD FP 43 | Redox H2O2 DR inactive
COc1ccc(NC(C)=O)cc1NC(=O)CCn1c(=O)sc2ccccc21	LYP act 40 | PTPN22 act conf inactive
CC(=O)Nc1ccc(S(=O)(=O)N2CCSC2c2ccc(Cl)cc2)cc1 (centres undefined)	LYP act 38 | PTPN22 act conf inactive
O=C(COc1ccc(Br)cc1CO)Nc1ccccc1F	LYP act 38 | PTPN22 act conf inactive
CC(C)(C)NC(=O)NC(=O)COC(=O)c1cc(=O)[nH]c2ccccc12	none
O=C1c2ccccc2C(=O)N1CCc1ccccn1	none
Cc1cc2nc(C)n(CCCNC(=O)Nc3cccc4ccccc34)c2cc1C	none
C=CCNC(=O)NC(=O)COC(=O)c1cccnc1SC	none
O=C(COC(=O)c1cccc(C(=O)OCC(=O)c2ccc(Br)cc2)n1)c1ccc(Br)cc1	LYP act 41 | PTPN22 act conf inactive
CN(C)CCNc1ncnc2c1sc1nc(N3CCOCC3)c3c(c12)CC(C)(C)SC3	LYP act 49 | PTPN22 act conf inactive
COc1cc(OC)c(C2N(C)c3ccccc3N2C)cc1OC	LYP act 39 | PTPN22 act conf inactive
Clc1ccccc1-c1nc(-c2cccnc2)no1	none
O=C(COc1ccccc1)Nc1ccc(S(=O)(=O)N2CCOCC2)cc1	Plk1 PBD FP 40 | Redox H2O2 DR inactive
CC(=O)N1CCc2cc(C(=O)CN3CCN(c4cccc(Cl)c4)CC3)ccc21	none
CCCCNC(=O)C(=O)NC(C)CCc1ccccc1 (centres undefined)	none
CCOC(=O)c1c2c(n(C)c1C)C(=O)C(=O)c1ccc(Br)cc1-2	Plk1 PBD FP 116 | Redox H2O2 DR 0.61
CCOC(=O)c1nn(-c2ccc(Br)cc2)cc1C(=O)c1cccc2ccccc12	none
Cn1c(=O)c2c(ncn2CCCc2ccccc2)n(C)c1=O	Plk1 PBD FP 51 | Redox H2O2 DR inactive
